Results: PubChem BioAssay AID2501 (Southern Research Specialized Biocontainment Screening …, 2010)
Screen size: about 2,200 compounds; about 1,200 (55%) were called active. So high a share suggests a set chosen from earlier hits. The list shows a part of the results. A number with no mark means an inactive call. The limit is not given here; nearly all actives have IC50 up to about 92 µM.

Experiment: counter assay for TAg ATPase ADP read-out – biochemical, ADP-Hunter, fluorescence, counter-screen (AID 2501);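 also: purified T antigen ATPase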;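 as to inhibition: 0% = enzyme with vehicle and 100% = reference inhibitor wells; higher means more inhibition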
Conditions: series mostly up to 100 µM; inhibition: at the top concentration

| Structure (SMILES) | inhibition | IC50 |
| --- | --- | --- |
| O=C1NC(=S)S/C1=C/c1ccc(N2CCOCC2)o1 | – | 18.9 µM (active) |
| CC1CCCN(Cc2nc(Cc3ccccc3Cl)no2)C1 (centres undefined) | -5.63% | – |
| O=C1NC(=S)SC1=C1CCCC1 | 23.6% | – |
| CC(C)CN(Cc1c(O)ccc2c3c(c(=O)oc12)CCC3)CC(C)C | – | 5.92 µM (active) |
| CCC[C@@H]1CCCO[C@@](C(=O)NCc2ccc(S(C)(=O)=O)cc2)(C(F)(F)F)C1 | 8.24% | – |
| CNC(=S)Nc1ccc(Nc2ccccc2)cc1 | – | 4.39 µM (active) |
| CCNc1nc(NCC)nc(N/N=C/c2ccc(O)c(OC)c2)n1 | – | 5.21 µM (active) |
| O=c1c2cc(O)c(O)cc2oc2cc(O)c(C3OC(CO)C(O)C(O)C3O)c(O)c12 (centres undefined) | – | 6.35 µM (active) |
| COc1cc(OC)c(C2CC(=O)N3CN(c4ccccc4C)CSC3=C2C#N)cc1OC (centres undefined) | 26.7% | – |
| CCn1c(SCC(=O)c2ccc(O)c(O)c2)nnc1-c1ccccc1OC | – | 3.84 µM (active) |
| Nc1cccc2nsnc12 | – | 11 µM (active) |
| COc1cc(/C=N/Nc2ccnc(=O)[nH]2)ccc1O | – | 5.01 µM (active) |
| COc1cccc(NS(=O)(=O)c2ccc3c(c2)C2C=CCC2C(c2ccc(C(=O)O)cc2)N3)c1 (centres undefined) | 25.9% | – |
| Oc1ccc(NCc2cccs2)cc1 | – | 4.39 µM (active) |
| COc1ccc(NC2CCCN(C(=O)c3ccncc3)C2)cc1 (centres undefined) | – | 12 µM (active) |
| Cc1cc(C)cc(-n2nnc(C(=O)NCc3ccccc3)c2N)c1 | -17.4% | – |
| Cc1ccc(NC(=O)CCSc2nnc(Cc3ccccc3)o2)cc1 | -6.04% | – |
| Cc1ccc2cn[nH]c2c1N | – | 6.68 µM (active) |
| CCN(CC)S(=O)(=O)c1ccc(N/N=C/c2ccc(O)cc2)nc1 | – | 4.57 µM (active) |
| CNC(=O)c1ccc(-c2sc3nc(N4CCOCC4)c4c(c3c2N)CC(C)(C)OC4)o1 | – | 3.18 µM (active) |
| Nc1c(C=C2C=CC(=O)C=C2)c(=O)nc2sc(CC(=O)N3CCCCC3)nn12 | – | 12.5 µM (active) |
| CCOc1ccc(/C=N/NC(=O)CSc2ccccn2)cc1O | – | 2.66 µM (active) |
| Cc1cc(-c2ccc(N=Nc3c(S(=O)(=O)O)cc4cc(S(=O)(=O)O)cc(N)c4c3O)c(C)c2)ccc1N=Nc1c(S(=O)(=O)O)cc2cc(S(=O)(=O)O)cc(N)c2c1O | – | 11.5 µM (active) |

| Structure (SMILES) | inhibition | IC50 |
| --- | --- | --- |
| O=c1[nH]c(=S)[nH]c2[nH]c(=S)[nH]c12 | – | 52.7 µM (active) |
| Cc1cc(C)c(S(=O)(=O)Nc2ccc(O)cc2)cc1C | – | 12.1 µM (active) |
| OC[C@H]1O[C@@H](Oc2cc(O)cc(/C=C/c3ccc(O)cc3)c2)[C@H](O)[C@@H](O)[C@@H]1O | – | 7.7 µM (active) |
| N#C/C(=C\c1ccc(O)c(O)c1)C(=O)NCCCc1ccccc1 | – | 8.38 µM (active) |
| CCOC(=O)C1(Cc2ccc(Cl)cc2)CCN(C(=O)CCc2ccncc2)CC1 | -4.52% | – |
| O=C(C1CCCN(S(=O)(=O)c2cccc3nonc23)C1)N1CCN(c2ccccc2)CC1 (centres undefined) | 9.89% | – |
| COc1cc2c(cc1NC(=S)Nc1ccccc1C)oc1ccccc12 | – | 23.6 µM (active) |
| CC(C)(C)n1nc2c(c1NC(=O)c1ccccc1S(=O)(=O)C(F)F)CS(=O)(=O)C2 | -36.9% | – |
| COc1ccc(NC2CCCN(C(=O)CCCn3cncn3)C2)cc1 (centres undefined) | – | 11.5 µM (active) |
| Cc1c(NC(=O)c2cnn3c2NC(c2ccccc2)CC3C(F)(F)F)c(=O)n(-c2ccccc2)n1C (centres undefined) | -5.94% | – |
| COc1ccc(-n2c(SCC(=O)Nc3ccc(Cl)cc3)nc(O)c(Cc3ccccc3)c2=O)cc1 | -18.5% | – |
| CCn1c(SCC(=O)Nc2ccccc2C)nnc1-c1ccccc1O | 0.55% | – |
| CCOc1cc(/C=N\NC(=O)CC(=O)NCCc2ccccc2)ccc1O | – | 4.71 µM (active) |
| CCN(C(=O)CN1CCN(c2cccc(Cl)c2)CC1)c1c(N)n(Cc2ccccc2)c(=O)[nH]c1=O | -12.3% | – |
| COc1cc(NC(=O)COc2ccccc2C)ccc1NC(=O)c1ccco1 | -3.52% | – |
| Cc1ccc(-n2c(-c3cc(-c4ccco4)[nH]n3)n[nH]c2=S)c(Br)c1 | 27.1% | – |
| Cc1ccc([C@@H]2[C@@H]3C(=O)N(c4ccccc4)C(=O)[C@@H]3[C@]3(C)C(=O)N(Cc4ccccn4)CC(=O)N23)o1 | -36.8% | – |
| COc1cc(/C=N\NC(=O)c2ccc(Cn3nc([N+](=O)[O-])c(Cl)c3C)o2)ccc1O | – | 6.71 µM (active) |
| CCc1c(C(=O)c2ccc(Cl)cc2)oc2c(C)c3oc(=O)cc(C)c3cc12 | 2.57% | – |
| Cc1cc(/C=N/NC(=O)C(O)(c2ccccc2)c2ccccc2)c(C)n1-c1cccc(C(=O)O)c1 | -36.7% | – |
| N#CCSc1nc(-c2ccccc2)nc2ccccc12 | -9.94% | – |
| C=CCn1c(SCC(=O)c2ccc(O)c(O)c2)nnc1-c1cccnc1 | – | 8.61 µM (active) |
| Nc1nc[nH]c(=O)c1N=Cc1ccccc1 | – | 12.2 µM (active) |

| Structure (SMILES) | inhibition | IC50 |
| --- | --- | --- |
| COc1cc(/C=C2/C(=O)c3cccc([N+](=O)[O-])c3C2=O)c(Br)cc1O | – | 23.4 µM (active) |
| O=c1cc(CN2CCN(c3ccc(O)cc3)CC2)nc2scc(-c3ccccc3)n12 | – | 9.38 µM (active) |
| OC(COc1ccc2cc(Br)ccc2c1)CN1CCCC1 (centres undefined) | -8.01% | – |
| O=C(CC1SC(=O)NC1=O)Oc1ccc(/C=N/NC(=O)c2ccccc2O)cc1 (centres undefined) | – | 50.6 µM (active) |
| CCOC(=O)c1c(NC(=O)/C=C/C(=O)O)sc(C)c1-c1ccc(C(C)(C)C)cc1 | -30% | – |
| NC(=O)C(Cc1ccccc1)N1C(=O)c2ccccc2C1=O (centres undefined) | 0.03% | – |
| COC(=O)/C=C/c1ccc(OC(=O)OC)c(OC(=O)OC)c1 | – | 8.79 µM (active) |
| COc1ccc(S(=O)(=O)c2c(N)n(Cc3ccco3)c3nc4ccccc4nc23)cc1 | -2.25% | – |
| Cc1nc2ccc(NC(=O)c3cc([N+](=O)[O-])cc([N+](=O)[O-])c3Cl)cc2s1 | -16.9% | – |
| Oc1ccc2c(c1)C1CCCC1(N1CCOCC1)O2 (centres undefined) | -102% | – |
| COC(=O)Nc1ccc(S(=O)(=O)N2CCCC(C(=O)N3CCOCC3)C2)cc1 (centres undefined) | -6.27% | – |
| O=C(NCc1ccccn1)C1CCN(S(=O)(=O)c2ccccc2)CC1 | -6.17% | – |
| O=C(c1nnsc1S(=O)c1ccc(Cl)cc1)N1CCOCC1 (centres undefined) | -15.7% | – |
| COc1cc(-c2nc(=S)[nH][nH]2)cc(OC)c1OC | – | 10.7 µM (active) |
| COc1cc(C=C2C(=O)c3ccccc3C2=O)ccc1O | – | 4.42 µM (active) |
| O=C1C(=Cc2ccc(Br)o2)C(=O)c2ccccc21 | 29.5% [at 50 µM] | – |
| O=S(=O)(c1ccc(NC(=S)N/N=C/c2ccc(O)c(O)c2)cc1)N1CCOCC1 | – | 5.94 µM (active) |
| CCOC(=O)c1c(C)[nH]c(C(=O)OCC(=O)Nc2cc(Cl)ccc2OC)c1C | -25.2% | – |
| CCn1ccc(C(=O)N2CCN(c3ncccn3)CC2)n1 | -18.8% | – |
| O=C(CSc1nc2ccccc2n1CCc1ccccc1)c1ccc(O)c(O)c1 | – | 43.4 µM (active) |
| S=c1[nH]nc(COc2ccccc2)n1/N=C/C=C/c1ccco1 | 21.1% | – |
| Cc1ccc(NC(NC(=O)Cc2ccccc2)C(Cl)(Cl)Cl)cc1 (centres undefined) | -24.6% | – |
| O=C1ON=C(c2ccccc2)/C1=C/c1ccccc1 | 5.34% | – |
